PubChem BioAssay (NCATS)
“And” between values parts separate entries of the source, which are not always exact repeats. Equal values may be shown once. Records with an inconclusive call do not appear. The source made the active and inactive calls. Calls follow the shape of the dose curve; as a rule, active = well fitted curve in the direction sought with a large enough effect; inconclusive = small, poorly fitted or top-dose-only effect, or another doubt; inactive = no such curve, though single readings can be large; an effect the other way counts as inactive or inconclusive. *1 amine or outer side, *2 acyl side, *3 side chain or, on linkers, in order; H or OH if unused. Where a SMILES comes first, the peptide text is derived from it. Bridges are numbered along the chain shown (N, C = ends). [ ]: non-standard residue; d: D form. The star is where a group is joined. ξ: configuration not given here. X10 = NC1=NCCC(C(N[*:1])C(=O)[*:2])N1; ΔAla(3-NHCONH2) = NC(=O)NC=C(N)C(=O)O; ξβ3hOrn = NCCCC(N)CC(=O)*; Dap = NC[CH](N)C(=O)O

Tests used:
Hek293T = experiment: Primary qHTS to identify gynecologic anti-cancer compounds using libraries of approved drugs and bioactive compounds (AID 1345084); details: Gynecologic cancer cell panel viability, ATPlite luminescence, 48 h, control line for the selectivity index; series mostly up to 57.5 µM; also: nearly all actives have a fitted effect of over 55% in size
Outline: (§1)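 Cytotoxicity screen measuring ATP content by luciferase luminescence. Each compound is applied at five concentrations for 48 h at 37 C with 5% CO2.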

JEG-3 = experiment: as above; details: Gynecologic cancer cell panel viability, ATPlite luminescence, 48 h; series mostly up to 57.5 µM
Outline: as §1

OV90 = experiment: as above; details: Gynecologic cancer cell panel viability, ATPlite luminescence, 48 h; series mostly up to 57.5 µM
Outline: as §1

PA-1 = experiment: as above; details: Gynecologic cancer cell panel viability, ATPlite luminescence, 48 h; series mostly up to 57.5 µM
Outline: as §1

Tov-21-G = experiment: as above; details: Gynecologic cancer cell panel viability, ATPlite luminescence, 48 h; series mostly up to 57.5 µM
Outline: as §1

Tov112D = experiment: as above; details: Gynecologic cancer cell panel viability, ATPlite luminescence, 48 h; series mostly up to 57.5 µM
Outline: as §1

[1] = Drug repurposing screens with cells derived from glioblastoma tumor samples (AID 1345199); details: GBM patient neurospheres viability, ATP luminescence, 48 h; also: nearly all actives have a fitted effect of over 40% in size
Outline: (§2)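 Four patient lines of CD133+ GBM neurospheres were screened at several concentrations; hits were retested in those lines plus three slower-growing GBM lines, using 48-hour treatment and ATP-based viability.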

astro = experiment: as above; details: viability, ATP luminescence, 48 h; series mostly up to 45.9 µM
Outline: as §2

[2] = at 45.9 µM (top of the series), tumour line B
[3] = at 45.9 µM (top of the series), tumour line D
[4] = at 46 µM (top of the series), tumour line A
[5] = at 46.1 µM (top of the series), tumour line C
% is scaled to controls: 0 for no effect and ±100 for the full control effect.

Cc1ncc([N+](=O)[O-])n1C
inactive: Potency (Hek293T) | Potency (JEG-3) | Potency (OV90) | Potency (PA-1) | Potency (Tov-21-G) | Potency (Tov112D)

C[C@H]1NCc2cc(-c3ccc4c(=O)c(C(=O)O)cn(C5CC5)c4c3OC(F)F)ccc21
inactive: Potency (Hek293T) | Potency (JEG-3) | Potency (OV90) | Potency (PA-1) | Potency (Tov-21-G) | Potency (Tov112D) | activity, negative = cell killing [1, 2] 3.7% | activity, negative = cell killing [1, 3] 27.3% | activity, negative = cell killing [1, 4] -27.3% | activity, negative = cell killing [1, 5] -18% | Potency (astro)

Cc1ccccc1C(=O)N1CC/C(=N\OS(=O)(=O)O)c2ccc(Cl)cc21
inactive: Potency (Hek293T) | Potency (JEG-3) | Potency (OV90) | Potency (PA-1) | Potency (Tov-21-G) | Potency (Tov112D) | activity, negative = cell killing [1, 2] -4.66% | activity, negative = cell killing [1, 3] -7.25% | activity, negative = cell killing [1, 4] -14.2% | activity, negative = cell killing [1, 5] 2.94% | Potency (astro)

Cc1cc(=O)oc2cc(O[C@@H]3SC[C@@H](O)[C@H](O)[C@H]3O)ccc12
inactive: Potency (Hek293T) | Potency (JEG-3) | Potency (OV90) | Potency (PA-1) | Potency (Tov-21-G) | Potency (Tov112D)

CCCCC(O)/C=C(C)/C=C/C=C/C(=O)N1CCCC1=O (configuration not stated)
inactive: Potency (Hek293T) | Potency (JEG-3) | Potency (OV90) | Potency (PA-1) | Potency (Tov-21-G) | Potency (Tov112D)

CCCCN(CCCC)C(C(N)=O)c1ccc(OC)cc1 (configuration not stated)
inactive: Potency (Hek293T) | Potency (JEG-3) | Potency (OV90) | Potency (PA-1) | Potency (Tov-21-G) | Potency (Tov112D)

CCCC(=O)OCOC(=O)C1=C(C)NC(C)=C(C(=O)OC)C1c1cccc(Cl)c1Cl (configuration not stated)
inactive: Potency (Hek293T) | Potency (JEG-3) | Potency (OV90) | Potency (PA-1) | Potency (Tov-21-G) | Potency (Tov112D)

CC(NN)c1ccccc1 (configuration not stated)
inactive: Potency (Hek293T) | Potency (JEG-3) | Potency (OV90) | Potency (PA-1) | Potency (Tov-21-G) | Potency (Tov112D) | activity, negative = cell killing [1, 2] -17.4% | activity, negative = cell killing [1, 3] -5.52% | activity, negative = cell killing [1, 4] -23.7% | activity, negative = cell killing [1, 5] -0.872% | Potency (astro)

O=c1[nH]c(=O)n([C@H]2O[C@H](CO)[C@@H](O)[C@@H]2O)cc1/C=C\Br
inactive: Potency (Hek293T) | Potency (JEG-3) | Potency (OV90) | Potency (PA-1) | Potency (Tov-21-G) | Potency (Tov112D)

CCCc1c2oc(C(=O)O)cc(=O)c2cc2c(=O)cc(C(=O)O)n(CC)c12
inactive: Potency (Hek293T) | Potency (JEG-3) | Potency (OV90) | Potency (PA-1) | Potency (Tov-21-G) | Potency (Tov112D) | activity, negative = cell killing [1, 2] -3.36% | activity, negative = cell killing [1, 3] -8.4% | activity, negative = cell killing [1, 4] -11% | activity, negative = cell killing [1, 5] -12.7% | Potency (astro)

CCCCN(CCN(CCCC)C(=O)N1CCOCC1)C(=O)N1CCOCC1
inactive: Potency (Hek293T) | Potency (JEG-3) | Potency (OV90) | Potency (PA-1) | Potency (Tov-21-G) | Potency (Tov112D)

O=C(CCCl)NCCc1ccccc1
inactive: Potency (Hek293T) | Potency (JEG-3) | Potency (OV90) | Potency (PA-1) | Potency (Tov-21-G) | Potency (Tov112D)

N#CSCC(=O)O
inactive: Potency (Hek293T) | Potency (JEG-3) | Potency (OV90) | Potency (PA-1) | Potency (Tov-21-G) | Potency (Tov112D)

CCC(C(=O)NC(=O)NC(C)=O)c1ccccc1 (configuration not stated)
inactive: Potency (Hek293T) | Potency (JEG-3) | Potency (OV90) | Potency (PA-1) | Potency (Tov-21-G) | Potency (Tov112D) | activity, negative = cell killing [1, 2] -11.4% | activity, negative = cell killing [1, 3] -13.3% | activity, negative = cell killing [1, 4] -27.9% | activity, negative = cell killing [1, 5] -4.25% | Potency (astro)

NCCCC(N)CC(=O)NCC1NC(=O)C(CO)NC(=O)C(N)CNC(=O)C(C2CCN=C(N)N2)NC(=O)C(=CNC(N)=O)NC1=O (stereo not drawn) (H-[Dap]S[Dap](ξβ3hOrn)[ΔAla(3-NHCONH2)][X10]; lactam 1-C; configuration not given here)
inactive: activity change, negative = cytotoxicity (Hek293T) -1.45% [at 0.462 µM] | activity change, negative = cytotoxicity (JEG-3) 1.16% [at 0.462 µM] | activity change, negative = cytotoxicity (OV90) -2.62% [at 0.462 µM] | activity change, negative = cytotoxicity (PA-1) 8.19% [at 0.462 µM] | activity change, negative = cytotoxicity (Tov-21-G) 4.2% [at 0.462 µM] | activity change, negative = cytotoxicity (Tov112D) 4.39% [at 0.462 µM]

O=C(O)[C@H](O)[C@@H](O)[C@H](O[C@@H]1O[C@H](CO)[C@H](O)[C@H](O)[C@H]1O)[C@H](O)CO
inactive: Potency (Hek293T) | Potency (JEG-3) | Potency (OV90) | Potency (PA-1) | Potency (Tov-21-G) | Potency (Tov112D) | activity, negative = cell killing ([1]; at 20 µM (top of the series), tumour line C) -12.3% | activity, negative = cell killing ([1]; at 21.2 µM (top of the series), tumour line B) -2.57% | activity, negative = cell killing ([1]; at 21.2 µM (top of the series), tumour line D) -4.25% | activity, negative = cell killing ([1]; at 21.3 µM (top of the series), tumour line A) -22.9% | Potency (astro)

COc1ccccc1OCC1CNC(=O)O1 (configuration not stated)
inactive: Potency (Hek293T) | Potency (JEG-3) | Potency (OV90) | Potency (PA-1) | Potency (Tov-21-G) | Potency (Tov112D) | activity, negative = cell killing [1, 2] -0.636% | activity, negative = cell killing [1, 3] -0.575% | activity, negative = cell killing [1, 4] -28.8% | activity, negative = cell killing [1, 5] 4.79% | Potency (astro)

Cc1nc(C2CCCCC2)c(-c2ccc(S(N)(=O)=O)c(F)c2)o1
inactive: Potency (Hek293T) | Potency (JEG-3) | Potency (OV90) | Potency (PA-1) | Potency (Tov-21-G) | Potency (Tov112D)

Cc1c(N)cccc1C(F)(F)F
inactive: Potency (Hek293T) | Potency (JEG-3) | Potency (OV90) | Potency (PA-1) | Potency (Tov-21-G) | Potency (Tov112D)

Cc1ccc(O)cc1
inactive: Potency (Hek293T) | Potency (JEG-3) | Potency (OV90) | Potency (PA-1) | Potency (Tov-21-G) | Potency (Tov112D) | activity, negative = cell killing [1, 2] -22.9% and -5.16% | activity, negative = cell killing [1, 3] -8.77% and -8.54% | activity, negative = cell killing [1, 4] -10.9% | activity, negative = cell killing [1, 5] 8.95% and -5.08% | Potency (astro)

COc1ccc2c(c1)CCCC2=O
inactive: Potency (Hek293T) | Potency (JEG-3) | Potency (OV90) | Potency (PA-1) | Potency (Tov-21-G) | Potency (Tov112D)

Cn1c(=O)c2c(ncn2CC(=O)O)n(C)c1=O
inactive: Potency (Hek293T) | Potency (JEG-3) | Potency (OV90) | Potency (PA-1) | Potency (Tov-21-G) | Potency (Tov112D)
